Rows were chosen to be rich in hits. Some 1.7% of all compounds tested hit in one or more screens of this group.
PTHR1 agonist: activates the human parathyroid hormone receptor PTHR1 | Q03431 | HEK293 GP2 PTHR1 cells, GloSensor cAMP luminescence, 1 h | Potency, µM (doses to about 115 µM), for inactives: at the top dose activation, hits mostly activators | actives 0.075% (n = 410,000); also: nearly all actives have a fitted effect of over 55% in size
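HEK-293-derived GP2 cells expressing PTHR1 and a GloSensor cAMP reporter, 3,000/well, plated overnight, given luciferin plus IBMX (each 0.5 mM as added) for 1 h at 37 °C, then compound for 1 h at 37 °C. Luminescence was read after 15 min at room temperature.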
GLP-1R inv ag: acts as inverse agonist at human GLP-1 receptor; P43220; HEK293 GLP-1R CRE-luciferase, luminescence, 24 h; GLP-1R form is constitutively active; Potency, µM (highest dose often 38.3 µM), for the others: at the highest dose activity change, negative = inhibition, hits mostly inhibitors; actives 1.6% (n = 410,000); AID 624417; also: % is scaled to controls: 0 for no effect and ±100 for the full control effect; nearly all actives have a fitted effect of over 55% in size
Target sequence (P43220 whole entry, looked up): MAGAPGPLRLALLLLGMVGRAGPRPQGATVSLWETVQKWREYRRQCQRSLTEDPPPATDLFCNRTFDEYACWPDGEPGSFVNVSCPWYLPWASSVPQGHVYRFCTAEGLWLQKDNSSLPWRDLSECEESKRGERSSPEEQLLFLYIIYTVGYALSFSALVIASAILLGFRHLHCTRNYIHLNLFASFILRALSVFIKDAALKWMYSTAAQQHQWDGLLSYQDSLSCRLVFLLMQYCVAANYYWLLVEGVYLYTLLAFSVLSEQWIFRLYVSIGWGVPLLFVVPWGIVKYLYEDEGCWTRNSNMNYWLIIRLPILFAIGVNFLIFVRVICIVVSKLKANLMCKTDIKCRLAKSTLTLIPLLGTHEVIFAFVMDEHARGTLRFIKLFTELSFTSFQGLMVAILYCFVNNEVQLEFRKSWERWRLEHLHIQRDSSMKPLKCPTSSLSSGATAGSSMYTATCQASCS
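Inverse agonism was detected as reduced cAMP-driven luciferase luminescence after 24 h compound treatment. The cells were HEK293 clones expressing constitutively active human GLP-1R with the reporter. Reporter-only and GPR119 cell lines served as counterscreen controls.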
GLP1R cytotox: cytotoxicity in counter-screen for GLP-1R inverse agonists | HEK293 cAMP-luciferase reporter cells, luminescence, 24 h | Potency, µM (titrated, usually from 38.3 µM), for inactives: at the highest dose activity change, negative = inhibition, hits mostly inhibitors | actives 0.13% (n = 410,000) | AID 624418;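 also: loss of luciferase light is scored as toxicity; % is scaled to controls: 0 for no effect and ±100 for the full control effect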
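Seeding density was 200 cells/uL; after overnight-length (12 h) culture, 23 nL compounds went on for 24 h at 37 °C. Readout used a luciferase detection reagent, luminescence taken after 12 min at room temperature.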
GLP-1R agonist: activates the human GLP-1 receptor. P43220. HEK293 GLP-1R CRE-luciferase, luminescence, 4-6 h; cells express a hypersensitive GLP-1R form. Potency, µM (top dose mostly 45.6 µM), inactives show at the highest dose activation, usual class: activators. actives 0.007% (n = 380,000); also: % of control where 0% means no effect
* = called active by the depositor; i = inactive; u = inconclusive; x = no result shown; [ ] = another dose, or the depositor's remark. Calls follow the shape of the dose curve; as a rule, active = well fitted curve in the direction sought with a large enough effect; inconclusive = small, poorly fitted or top-dose-only effect, or another doubt; inactive = no such curve, though single readings can be large; an effect the other way counts as inactive or inconclusive. Potency is read from the fitted curve at half-maximal effect.

SMILES	PTHR1 agonist	GLP-1R inv ag	GLP1R cytotox	GLP-1R agonist
CCOc1ccccc1Nc1nnc(SCC(=O)NC2CCS(=O)(=O)C2)s1 (configuration not stated)	i	20%	0%	3%
O=C(CN1C(=O)C2(SCC(=O)N2c2ccc(Cl)cc2)c2ccccc21)NCCc1ccccc1 (configuration not stated)	-38%	5%	-8%	-1%
CC1(C)CC(C(CCN(Cc2ccccc2)C(=O)c2ccco2)c2ccc(F)cc2)CCO1 (configuration not stated)	-7%	7.9µM*	u	-29%
N/C(=N\OC(=O)c1cc([N+](=O)[O-])ccc1Cl)c1ccccn1	-30%	3%	-60%	5%
CC(C)(CO)NCC(O)COc1ccc2c(c1)CCC2 (configuration not stated)	i	u	-4%	-6%
Cc1ccc(CCNC(=O)c2ccc3c(c2)nc2n3CCOC2)cc1	i	2%	5%	x
COc1cccc(C2C(C#N)=C(N)OC3=C2C(=O)CC(c2ccco2)C3)c1OCc1ccc(F)cc1 (configuration not stated)	i	u	8%	1%
N=c1c2c(-c3ccccc3)c(-c3ccccc3)n(Cc3ccco3)c2ncn1Cc1ccco1	i	8.9µM*	u	-19%
CN1CCN(c2ccc(NC(=O)CSc3nnnn3-c3ccccc3Cl)cc2)CC1	u	5µM*	-6%	-1%
O=C(Nc1ccccc1)N1CCCN(c2ccc(C(F)(F)F)cc2[N+](=O)[O-])CC1	-6%	7.9µM*	0%	3%
CCOC1=C2CN(S(=O)(=O)c3ccc(C)cc3)[C@H](c3ccccc3)C[C@@H]2N(S(=O)(=O)c2ccc(C)cc2)[C@H](c2ccccc2)C1	-1%	25%	0%	1%
O[C@H]1CN(Cc2cccs2)[C@@H](c2ccccc2)C[C@@H]1n1cc(-c2ccc(F)cc2)nn1	0%	10µM*	-11%	-5%
OCCOC[C@H]1O[C@H](OCCO)[C@H](OCCO)[C@@H](OCCO)[C@@H]1OCCO (tested in a mixture with another compound)	x	x	x	-3%
CCc1cccc(C)c1NC(=O)C(CC)Sc1nncn2c1cc1occc12 (configuration not stated)	i	-17%	0%	x
Cc1ccc(NC(=O)c2ccc(Cl)c(S(=O)(=O)N3CCCCCC3)c2)nc1	-25%	7.1µM*	-15%	14%
COc1ccc(CCC(C)N2CCC(CO)(Cc3ccccc3)CC2)cc1 (configuration not stated)	-5%	7.9µM*	0%	7%
CC(C)(C)C(=O)/C(=C/c1ccc(Cl)cc1)n1cncn1	-45%	4µM*	-8%	-4%
CCCc1cnc(NCCNCC(O)COc2ccc(Cl)c(Cl)c2)nc1 (configuration not stated)	i	5µM*	u	3%
COc1cc(OC)cc(C2=Cc3ccccc3C(CC(C)=O)N2c2ccc(C#CC3(N)CCCCC3)cc2)c1 (configuration not stated)	-43%	u	-14%	-22%
Cc1onc(-c2ccccc2)c1C(=O)NC(=S)NNC(=O)c1ccc(O)cc1O	i	u	-1%	1%
Cc1cc(C)c(S(=O)(=O)N2CCN(C(=O)C3COc4ccccc4O3)CC2)c(C)c1 (configuration not stated)	-17%	10µM*	-2%	8%
c1ccc(Nc2nc(N3CCCCC3)nc(N3CCCCC3)n2)cc1	i	10µM*	-13%	-1%
CCCCCCCCCCCCCCCC[N+](C)(C)Cc1ccccc1	x	x	x	-6%
C=CCN(CC=C)C(=S)NC(=O)c1ccc(OC)cc1	i	u	0.63µM*	1%
O=C(COCCOCCOCC(=O)Nc1c(I)cc(I)c(C(=O)O)c1I)Nc1c(I)cc(I)c(C(=O)O)c1I	x	x	x	-3%
SMILES	PTHR1 agonist	GLP-1R inv ag	GLP1R cytotox	GLP-1R agonist
CSc1ccc(/C=C(/NC(=O)c2ccco2)C(=O)N2CCCCCC2)cc1	-10%	u	-1%	-3%
CC[N+]1(C)CCC(O)(/C=C/c2ccccc2)C(C(=O)/C=C/c2ccccc2)C1 (configuration not stated)	-32%	10µM*	u	-15%
OC(COc1ccc2c(c1)OCO2)CN1CCN(c2ccccc2)CC1 (configuration not stated)	-11%	8.9µM*	0%	1%
COC(=O)C1=C(CN2CCc3ccccc32)NC(=O)NC1c1cc(C)ccc1C (configuration not stated)	-16%	8.9µM*	-24%	-12%
Cc1cccc(NC(=O)c2cccc(Cn3cc(Br)c([N+](=O)[O-])n3)c2)c1C	-42%	10µM*	-15%	5%
COc1ccc(CNC(=O)CCS(=O)(=O)c2ccc3c(c2)NC(=O)CS3)cc1	-16%	-10%	-10%	3%
COc1ccc(CCNC(=O)Cc2c(C)c3c(cc(C)c4c(C)coc43)oc2=O)cc1	-7%	8%	-4%	x
Cc1c(-c2ccccc2)c(=O)oc2c(CN3CCCC3)c(O)ccc12	i	-8%	287%	x
O=C(NCC(c1ccco1)N1CCCCC1)C(c1ccccc1)c1ccccc1 (configuration not stated)	-4%	11µM*	0%	5%
COc1ccccc1N1CCN(c2nc3ccccc3nc2C(C#N)C(=O)OC(C)C)CC1 (configuration not stated)	i	11µM*	-23%	-5%
CC(C)(C)NC(=O)C(=O)NC(=O)c1c(F)cccc1Cl	i	-5%	8%	4%
NNc1ncnc2c1cnn2-c1ccccc1	-7%[57.5 µM]	10µM*	u	13%
COc1ccc2c(CNCCc3cccs3)c(C(=O)O)n(Cc3ccccc3)c2c1	i	-12%	-11%	1%
Cc1ccc(NC(=O)C(Cc2ccccc2)n2cccc2)c(C)c1 (configuration not stated)	i	u	11%	x
CCN(CC)S(=O)(=O)c1cccc(C(=O)N[C@H](C(=O)NCc2ccc(Cl)cc2)C(C)C)c1	-2%[57.5 µM]	13µM*	5%	-2%
CC(C)OCCCN1C(=O)c2[nH]nc(-c3ccccc3O)c2C1c1cccc(OCc2ccccc2)c1 (configuration not stated)	-14%	u	-12%	x
COc1cc2ccccc2cc1C(=O)N1CCN(c2nc3c(F)cc(F)cc3s2)CC1	-5%	5%	-1%	x
CCN(CC#CCC(O)(c1ccccc1)C1CCCC1)C(C)C (configuration not stated)	22%[57.5 µM]	11µM*	-30%	-7%
CCCCNCCCOc1cccc(Cl)c1Cl	i	7.9µM*	u	-1%
COc1ccc(-c2[nH]ncc2-c2ccc(Cl)cc2)c(O)c1	i	u	-20%	-4%
CC(Sc1nncn1C)C(=O)Nc1ccc(N2CCCCC2)cc1 (configuration not stated)	-39%	0%	-20%	-1%
Cn1nc(C(F)(F)F)c(-c2ccc(Br)cc2)c1NC(=O)c1ccco1	-29%	7.1µM*	-12%	-5%
CCN(C(=O)CSc1nc(-c2ccc(C(C)C)cc2)no1)c1cccc(C)c1	-20%	u	-4%	x
O=C(NCc1ccccc1Cl)c1ccc2c(c1)N(Cc1ccccc1)CCS2	-15%	u	-5%	x

Bioassay records deposited in PubChem by National Center for Advancing Translational Sciences (NCATS).
